Compound activity from PubChem.
Most compounds without a hit are left out; they make up all but 1.2% or so of the library.
Redox H2O2 prof – compounds producing H2O2 with reducing agent – biochemical, NIH compound library profiling, artefact control for MLSCN library redox annotation, primary screen | DTT-dependent redox cycling H2O2, phenol red/HRP absorbance; 100% = 100 µM peroxide control, 0% = buffer | activation, % at 10 µM | actives 0.03% (n = 200,000) | AID 878;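 active = activation of at least 50% relative to the plate's high and low controls in the primary single-dose screen; inactive = activation below 50%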;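 also: compound incubated with DTT at 0.8 mM final as the reducing agent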
FAS TE block – FAS thioesterase (human) inhibition; recombinant FAS-TE, OMFH fluorogenic substrate, fluorescence endpoint; inhibition, % at 15 µM; actives 0.67% (n = 360,000);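 active = compounds whose normalised, plate-corrected inhibition of enzyme fluorescence in the single-dose primary screen is 50% or more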
PKD1 kinase inh – PKD1 (human) kinase inhibition | Q15139 | PKD1 kinase fluorescence polarization assay | inhibition, % (test concentration not listed) | actives 0.056% (n = 200,000) | AID 797; in the data active = inhibition above about 50%
p97 ATPase inh – human p97 ATPase inhibition; P55072; recombinant p97 ATPase, Kinase-Glo ATP luminescence, 3 h; inhibition, % at 8 µM; actives 0.42% (n = 220,000); AID 1481; in the data active = inhibition above about 15%
Target sequence (P55072 whole entry, looked up): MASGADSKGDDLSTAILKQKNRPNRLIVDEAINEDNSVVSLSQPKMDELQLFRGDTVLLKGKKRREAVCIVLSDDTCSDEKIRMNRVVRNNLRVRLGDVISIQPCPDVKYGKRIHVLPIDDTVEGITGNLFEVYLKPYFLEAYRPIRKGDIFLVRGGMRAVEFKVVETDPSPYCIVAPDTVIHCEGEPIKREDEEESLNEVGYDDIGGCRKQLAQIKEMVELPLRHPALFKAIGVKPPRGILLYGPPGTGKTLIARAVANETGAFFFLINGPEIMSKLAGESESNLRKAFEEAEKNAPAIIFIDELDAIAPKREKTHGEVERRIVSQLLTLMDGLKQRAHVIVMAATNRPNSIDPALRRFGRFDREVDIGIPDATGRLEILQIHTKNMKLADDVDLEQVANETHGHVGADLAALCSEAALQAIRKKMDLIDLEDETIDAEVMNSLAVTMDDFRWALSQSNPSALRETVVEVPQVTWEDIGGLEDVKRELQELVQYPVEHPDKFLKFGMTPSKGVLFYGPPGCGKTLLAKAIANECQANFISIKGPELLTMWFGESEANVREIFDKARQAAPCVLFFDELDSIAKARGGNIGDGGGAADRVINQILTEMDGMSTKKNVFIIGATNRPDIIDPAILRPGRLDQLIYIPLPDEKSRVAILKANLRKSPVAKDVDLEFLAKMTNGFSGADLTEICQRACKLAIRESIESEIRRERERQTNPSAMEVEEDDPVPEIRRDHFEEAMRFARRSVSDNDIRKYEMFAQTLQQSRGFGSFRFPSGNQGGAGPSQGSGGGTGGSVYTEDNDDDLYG
Furin inh – inhibitors of human furin. P09958. purified furin, fluorogenic substrate cleavage. inhibition, % at 20 µM or 30 µM. actives 0.061% (n = 220,000); in the data active = inhibition above about 25%
UBC9 SUMO inh – inhibitors of human SUMOylation (UBC9); HTRF SUMOylation assay, SAE1/SAE2 + UBC9, in vitro; inhibition, % at 35 µM; actives 0.36% (n = 290,000); AID 2006; in the data active = inhibition above about 50%, passing the limit was not always enough
A number is an active result; - = inactive; . = no result shown.

SMILES	Redox H2O2 prof	FAS TE block	PKD1 kinase inh	p97 ATPase inh	Furin inh	UBC9 SUMO inh
CCC/C=C/c1ccc(CN2C(C)C(=O)N(Cc3cn(CC4CCCCC4)nn3)CCS2(=O)=O)cc1 (configuration not stated)	.	-	.	.	.	.
CCCCn1c(N)c(N(CC(C)C)C(=O)CSCc2c(C)noc2C)c(=O)[nH]c1=O	.	-	.	.	.	.
O=C(N/N=C\C=C\c1ccco1)c1cc(-c2ccc3ccccc3c2)n[nH]1	-	-	-	-	-	51
Cc1ccc(S(=O)(=O)Nc2c(Cl)c(Cl)c(O)c3ccccc23)cc1	.	.	.	.	.	91.5
CN1CCN(C2=C(Cl)C(=O)C(c3cnc(N4CCCCC4)s3)=C(Cl)C2=O)CC1	-	60	-	-	-	-
O=C(NC1CCCC1)c1ccc2nc(-c3ccco3)c(-c3ccco3)nc2c1	-	-	-	-	-	51
O=[N+]([O-])c1cccc(C(=NCc2ccccc2)NO)c1	.	-	.	.	.	-
O=c1c2ccccc2nc(/C=C/c2cccnc2)n1CCc1ccccc1	.	-	.	-	-	-
Brc1ccc([C@H]2C=C[C@H]3CCCN4CC[C@H]2[C@@H]3[C@]42CO2)cc1	.	-	.	.	.	.
Cc1ccccc1/C=N/Nc1nc2ccccc2[nH]1	-	-	-	-	-	-
O=C(CN1C(=O)/C(=C\c2ccco2)SC1=S)Nc1ccc(O)cc1C(=O)O	.	-	.	.	.	82.5
CSc1nnc2n(Cc3ccccc3)c(=O)c3c4c(sc3n12)COC(C(C)C)C4 (configuration not stated)	-	.	-	-	-	-
Cc1cccc(C(=O)N/N=C/c2coc3ccccc3c2=O)c1	.	-	.	.	.	-
Cn1c(-c2ccccc2)c(Sc2ccccc2)c2cc(-c3ccc4cc[nH]c4c3)ccc21	.	-	.	.	.	.
Oc1c(/C=N/Nc2cccc3cccnc23)ccc2ccccc12	-	-	-	-	-	66.4
CCC1NC(=O)c2cc3ccccc3cc2-n2c1nc1cc(C)cc(C)c1c2=O (configuration not stated)	.	-	.	.	.	.
Cc1cccc(C)c1NC(=O)CN(C)C(=O)Cn1c(=O)cnc2ccccc21	.	-	.	.	.	-
CC(=O)N1C[C@@H](CO)[C@@H](N(C)C(=O)C(C)(C)C)C[C@H]1c1ccccc1	.	-	.	.	.	.
COc1ccc(N=C2NC(=O)/C(=C\c3ccco3)S2)cc1	-	-	-	-	-	62
Cc1c(C)c2cc(Cl)c(O)c(CN3CCN(C)CC3)c2oc1=O	-	-	-	-	-	52.1
CSc1ccc(CNc2ncc(-c3cccc([N+](=O)[O-])c3)n2C)cc1	.	-	.	.	.	-
CCOC(=O)c1cc(=O)[nH]c2ccccc12	-	-	-	-	-	-
COc1ccc(OC)c(NC(=O)C(=O)N/N=C/c2ccccc2[N+](=O)[O-])c1	-	-	-	-	-	-
Cc1cc(Cl)ccc1NNC(=O)CCc1ccccc1	.	-	.	-	-	-
CC(CNS(=O)(=O)c1ccc(Cl)cc1)n1cncn1 (configuration not stated)	.	-	.	.	.	-
SMILES	Redox H2O2 prof	FAS TE block	PKD1 kinase inh	p97 ATPase inh	Furin inh	UBC9 SUMO inh
CC1=NN(c2cccc(Cl)c2)C(=O)C1	.	-	.	-	-	-
CC1CC(C)CN(C(=O)COC(=O)Cc2ccc(Br)cc2)C1 (configuration not stated)	.	-	.	.	.	-
CN1C(=O)/C(=C\c2ccccc2OCc2ccccc2)SC1=S	.	-	.	.	.	-
O=C(CNc1cccc2ccccc12)N/N=C/C=C/c1ccco1	-	-	-	-	-	98
Nc1cc(=O)[nH]c(=O)n1Cc1ccco1	-	-	-	-	26	-
O=C(CNc1cccc2ccccc12)N/N=C/c1ccc(C(=O)O)cc1	-	-	-	-	-	77
CC(=O)NC(c1ccc(C(C)C)cc1)c1ccc2cccnc2c1O (configuration not stated)	.	-	.	.	.	56.3
CCC(C)NC(=O)CSc1nc2scc(-c3ccccc3)c2c(=O)[nH]1 (configuration not stated)	-	-	-	-	-	-
O=C1/C(=C\c2ccco2)CCC/C1=C\c1ccco1	-	-	-	-	-	51.9
COc1cccc2c1C(=O)c1c(O)c3c(c(O)c1C2=O)C[C@@](O)(C(=O)CO)C[C@@H]3O[C@H]1C[C@H](N)[C@H](O)[C@H](C)O1	-	-	74.7	-	-	-
CCOC(=O)C(C(=O)NCc1ccc(F)cc1)c1ncc(C(F)(F)F)cc1Cl (configuration not stated)	-	-	-	-	-	-
CCc1cc[n+](C2=C([O-])c3ccccc3C(=O)/C2=N\S(=O)(=O)c2cccs2)cc1	-	-	-	-	-	59
Nc1ncc([N+](=O)[O-])cc1S(=O)(=O)c1ccccc1	.	-	.	.	.	.
CCCCCC(=O)N(CN1C(=O)CCC1=O)c1ccccc1	-	-	-	-	31.5	-
c1ccc2c(c1)C(=Nn1cnnc1)c1ccccc1-2	-	-	-	-	26.3	-
O=C1CCCC(O)=C1C=Nc1cccc(C(F)(F)F)c1	-	-	-	-	25.9	-
COc1ccc(/C=C2\CCCC3C2=NN(C(=O)CSc2n[nH]c(N)n2)C3c2ccc(OC)cc2)cc1 (configuration not stated)	-	-	-	14.7	-	-
COc1cccc(C(=O)NCCS(=O)(=O)N2CC(C)CC(C)C2)c1 (configuration not stated)	.	-	.	.	.	.
O=[N+]([O-])c1ccc(S(=O)(=O)Nc2nnc(C(F)(F)F)s2)cc1	.	-	.	.	.	-
Cc1nc(N2CCC(C)CC2)c(C#N)c(C)c1[N+](=O)[O-]	-	-	-	-	-	-
Cc1c(Cc2ccccc2)c(=O)oc2c(CN(C)C)c(O)c(Cl)cc12	-	-	-	-	-	-
CSc1ccc(N=Nc2c(C)[nH]n(C)c2=O)cc1	.	-	.	-	26	-
COc1ccc(-c2ccnc3nc(/N=C/N(C)C)nn23)cc1	-	.	-	-	-	57.2
CC1CCCCC1NC(=O)c1cc2c(=O)n3ccccc3nc2n1C (configuration not stated)	.	-	.	.	.	58.0
O=C(Nc1ccc(-c2nc3ccc(NC(=O)c4cccs4)cc3[nH]2)cc1)c1cccs1	-	-	-	-	-	56
